Sampled rows, rich in hits. Any-hit rate of the full collection: about 3.3%.
PfGluPho inh: PfG6PD (Plasmodium falciparum) enzyme inhibition; inhibition, % at 20 µM; actives 0.78% (n = 350,000); PfGluPho enzyme, NADPH resazurin-diaphorase fluorescence; AID 504690;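 active = inhibition reaching at least a set limit at 20 µM in the primary screen, cut at about 59% in these data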;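 note: 0% = DMSO wells with substrate and 100% = DMSO wells lacking glucose-6-phosphate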
PRMT1 inh: PRMT1 (human) inhibition, primary screen; recombinant PRMT1, activity-based probe fluorescence polarization; AID 652257; Q99873; actives 1.3% (n = 370,000); inhibition, % at 2.79 µM;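 active = inhibition above about 21% made by adding two undisclosed values, limit read from the data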
Target sequence (Q99873 whole entry, looked up): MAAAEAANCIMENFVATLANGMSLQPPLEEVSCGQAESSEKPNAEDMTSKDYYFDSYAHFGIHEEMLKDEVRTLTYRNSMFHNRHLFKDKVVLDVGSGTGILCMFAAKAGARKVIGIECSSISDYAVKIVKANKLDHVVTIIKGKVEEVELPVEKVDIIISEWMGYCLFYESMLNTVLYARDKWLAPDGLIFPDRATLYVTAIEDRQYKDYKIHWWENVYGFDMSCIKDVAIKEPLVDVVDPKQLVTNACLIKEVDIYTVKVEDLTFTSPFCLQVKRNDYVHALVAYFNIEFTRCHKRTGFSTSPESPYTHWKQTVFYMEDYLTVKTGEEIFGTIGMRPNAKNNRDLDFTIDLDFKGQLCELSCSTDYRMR
UHRF1 binding: human UHRF1 methylated DNA binding inhibitors | Q96T88 | UHRF1 binding to methylated oligo, TR-FRET | actives 0.75% (n = 370,000) | inhibition, % at 4.4 µM; in the data active = inhibition above about 21%;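 note: UHRF1 SRA domain binding a hemimethylated CpG hairpin DNA probe; 0% = median of test compound wells and 100% = reference inhibitor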
PfM18AAP inh: blocks P. falciparum M18 aspartyl aminopeptidase | recombinant PfM18AAP, H-Glu-NHMec fluorogenic cleavage | inhibition, % at 7.35 µM | actives 1.2% (n = 290,000);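 active = inhibition above the campaign mean inhibition over all tested compounds plus 3 SD, cut at about 28% in these data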;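 note: 0% = plate median of test compound wells and 100% = 2 mM ZnCl2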
MBD2 inh: MBD2-methylated oligo binding inhibition; TR-FRET, MBD2 binding to methylated oligonucleotide; AID 686964; actives 0.31% (n = 370,000); inhibition, % at 4.4 µM; in the data active = inhibition above about 13%
PfG6PD confirm: PfG6PD inhibition, single-dose confirmed; shares compounds with PfGluPho inh; recombinant PfGluPho, NADPH-diaphorase-resazurin fluorescence; actives 34% (n = 2,400); inhibition, % at 20 µM;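 active = inhibition of at least 50% at 20 µM in any single replicate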;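 note: 0% = DMSO with substrate and 100% = DMSO lacking glucose-6-phosphate substrate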
Diaph ctr 10uM: diaphorase inhibition or oxidation at 10 uM NADPH; shares compounds with PfGluPho inh; diaphorase-coupled resazurin reduction, fluorescence, NADPH 10 uM; actives 39% (n = 820); inhibition, % at 20 µM;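 active = average inhibition reaching 50% or more with the compound at 20 µM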;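 note: resorufin red fluorescence formed as diaphorase reduces resazurin using NADPH; 0% = DMSO with enzyme and 100% = DMSO without enzyme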
Diaphorase 30uM: counter-screen for P. falciparum G6PD inhibitors: diaphorase inhibitors, oxidizers; Diaphorase/resazurin coupled assay, resorufin fluorescence, 30 uM NADPH; actives 29% (n = 820); inhibition, % at 20 µM; shares compounds with PfGluPho inh; AID 504863;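 active = inhibition averaging 50% or more, tested at 20 µM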;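 note: 0% = DMSO with enzyme and 100% = DMSO wells lacking diaphorase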
Numbers without * were called inactive; / = no result given.

SMILES	PfGluPho inh	PRMT1 inh	UHRF1 binding	PfM18AAP inh	MBD2 inh	PfG6PD confirm	others
CCOc1ccc(/C=N/NC(=O)c2ccc(Cn3cc([N+](=O)[O-])cn3)o2)cc1	-26.2	-0.1	-0.8	-6.3	0.3	/
COc1ccc(CNC(=O)c2sc(=S)n(-c3ccccc3)c2N)cc1	60.7*	21.2*	8.6	-9.6	1.0	41.3
CCOc1cc(C2C(C(=O)c3ccccc3)=C(C(=O)OC)Nc3nnnn32)ccc1O (stereo not drawn)	-13.2	-3.2	-0.1	18.2	2.3	/
CN1C[C@@H]2[C@@H]3C(=O)N(C)C(=O)[C@@H]3[C@](C)(C1=O)N2C(=O)c1ccc(Cl)cc1	9.7	-3.3	2.0	/	1.8	/
O=C(Nc1ccc(OC(F)(F)F)cc1)c1ccc(-n2cncn2)nc1	-14.6	-2.6	-0.6	-4.8	-0.7	/
COc1ccc(NC2=Nc3cccc4cccc2c34)cc1	75.0*	1.2	15.2	-1.9	-1.7	23.0
Cc1nc2cc(NS(=O)(=O)c3cccc4cccnc34)ccc2s1	60.9*	6.4	-0.2	3.0	3.3	37.0
COC(=O)c1oc2c(c1C)C(=O)CC(C)(C)C2	12.9	-2.4	3.5	0.7	4.2	/
COC(=O)CCC(=O)OC1(C)C(=O)C2=CN(CCc3ccccn3)C(c3ccc(OC)cc3)=CC2=C(Br)C1=O (stereo not drawn)	99.3*	/	/	/	/	40.6
Cn1c(SCn2nnc3ccccc3c2=O)nc2ccccc2c1=O	/	/	/	-5.1	/	/
O=[N+]([O-])c1cc(Cl)ccc1Sc1cccc2cccnc12	128.9*	0.0	-9.9	-12.7	-5.7	89.7*	Diaph ctr 10uM=88.3*;Diaphorase 30uM=82.1*
CC1(C)Cc2c(c(-c3ccco3)nc3sc4c(NCCCO)ncnc4c23)CO1	59.6*	18.4	0.9	-24.0	1.3	8.8
COc1ccc(NC(=O)C/C(C)=N/NC(=O)C2CCCCC2)c([N+](=O)[O-])c1	-3.9	3.1	-8.0	10.3	-11.6	/
COc1ccccc1/C=N/NC(=O)CSc1ccc2ccccc2n1	119.2*	-0.4	2.5	-2.2	2.2	84.9*	Diaph ctr 10uM=97.3*;Diaphorase 30uM=85.8*
O=S(=O)(c1ccccc1)N1CCN=C1SCc1ccccc1Cl	77.7*	2.6	2.8	2.2	0.8	20.7
COc1cc(C2OC(=O)c3ccccc3S2)cc(OC)c1OC (stereo not drawn)	-3.1	5.5	-1.9	-4.9	-6.0	/
O=C(O)c1ccccc1C(=O)NCc1ccccc1	8.3	-3.5	0.5	9.8	0.8	/
C[C@H]1[C@H](c2ccccc2)Oc2cccc(NCCc3ccccc3)c2S(=O)(=O)N1Cc1cccc(Cl)c1	/	0.5	-2.2	/	-0.5	/
O=C(CSc1nnc(-c2ccccc2)o1)Nc1ccccc1F	8.4	-3.2	0.0	2.5	-0.1	/
Cc1ccc2c(c1)C1CS(=O)(=O)N(Cc3ccccc3)CN1C2 (stereo not drawn)	/	2.9	-5.0	/	-5.2	/
N=C1N(c2ccccc2)C(=S)C(=Nc2ccccc2)N1c1ccccc1	65.0*	9.4	-0.9	/	-1.5	26.0
O=C(NCCCc1ccccc1)[C@H](CO)NC1(C(=O)NCCc2c[nH]c3ccccc23)CCCCC1	/	3.3	2.8	/	1.8	/
CCCOC(=O)c1c(NC(=O)C2CCCO2)sc(C(=O)OC)c1C (stereo not drawn)	59.2*	14.7	24.6*	39.5*	1.6	21.2
OC(CCN1CCCCC1)(c1ccccc1)C1CC2C=CC1C2 (stereo not drawn)	/	-1.8	1.6	/	2.2	/
CCCCSc1nnc(NC(=O)CCc2ccccc2)s1	-3.3	-0.7	0.6	6.4	-9.9	/
SMILES	PfGluPho inh	PRMT1 inh	UHRF1 binding	PfM18AAP inh	MBD2 inh	PfG6PD confirm	others
O=C(/C=C\c1ccc(-c2ccccc2)o1)c1ccccc1	74.4*	26.0*	-0.9	-10.4	9.5	-7.6
COc1ccc(C(C)=O)cc1CSC(=S)N1CCSCC1	/	0.8	-1.6	/	-4.4	/
CCN(CC)c1ccc(/C=C2\CCC(/C=C(/C#N)C(=O)Nc3ccccc3F)=C2N2CCOCC2)cc1	70.0*	1.8	-0.2	/	-3.0	-14.3
COc1ccccc1-n1c(=S)[nH]c2c(sc(=S)n2-c2ccccc2)c1=O	63.1*	83.0*	2.2	2.5	-6.2	12.4
Cc1cc(C)cc(NC2=CC(=O)CC(c3ccco3)C2)c1 (stereo not drawn)	2.0	2.2	-0.4	25.7	-2.4	/
O=Cc1ccccc1-n1cccn1	-12.6	2.6	0.1	4.4	0.1	/
CCOc1cc(CNc2ccc(N3CCCC3)cc2)cc(Cl)c1OC	83.6*	8.5	-6.3	10.4	0.3	63.0*	Diaph ctr 10uM=-4.1;Diaphorase 30uM=-4.7
Clc1ccc2nc(SCc3nnc(-c4ccccc4)o3)[nH]c2c1	113.0*	2.2	2.5	-2.3	-1.4	44.3
Cc1ccc(/C=N/NC(=O)CSCc2ccc(Cl)cc2)cc1	59.4*	-0.5	-1.4	-0.3	-7.6	11.5
COc1ccc(C(=O)c2c(C(F)(F)F)oc3c2C(=O)c2ccccc2C3=O)cc1OC	80.4*	-0.3	3.3	-2.5	0.4	52.8*	Diaph ctr 10uM=43.9;Diaphorase 30uM=52.2*
Cc1ccc2cc(CN(Cc3ccc4c(c3)OCO4)Cc3nnnn3Cc3ccco3)c(=O)[nH]c2c1	-0.4	4.8	0.3	2.5	3.2	/
CCOC(=O)c1ccccc1NS(=O)(=O)c1ccccc1	79.2*	-0.9	-1.9	0.4	-2.1	59.6*	Diaph ctr 10uM=58.1*;Diaphorase 30uM=54.3*
CCOc1ccccc1N(CC(=O)N/N=C/c1cc(Br)ccc1OC)S(C)(=O)=O	117.9*	-0.3	-4.0	3.6	-5.9	72.4*	Diaph ctr 10uM=70.5*;Diaphorase 30uM=55.9*
Nn1c(CSc2nc3ccccc3o2)nnc1CSc1nc2ccccc2o1	87.0*	12.4	2.2	-6.5	1.9	59.9*	Diaph ctr 10uM=56.4*;Diaphorase 30uM=48.3
COc1cccc(C(=O)Nc2nnc(S(=O)(=O)N(C)Cc3ccccc3)s2)c1	88.3*	-0.5	-2.2	1.5	0.1	77.3*	Diaph ctr 10uM=61.9*;Diaphorase 30uM=39.0
O=C(COC(=O)c1ccc2ncsc2c1)NCc1cccc(Cl)c1	-11.7	5.2	0.9	/	-0.7	/
Nc1ccc2c(c1)C(=O)C(=O)c1ccccc1-2	108.0*	6.8	-14.6	11.7	4.6	88.7*	Diaph ctr 10uM=77.2*;Diaphorase 30uM=90.0*
O=C1C=CC(=O)N1Cc1ccncc1	3.6	6.8	-0.8	/	4.8	/
C=CCOc1c(Cl)cc(CNc2ccc(N(C)C)cc2)cc1OC	78.7*	18.7	5.5	6.6	-10.3	51.0*	Diaph ctr 10uM=-0.3;Diaphorase 30uM=-3.2
COc1ccc(C(=O)C2(C(=O)Nc3cc(C)cc(C)c3)CC(c3ccccn3)=NO2)cc1 (stereo not drawn)	/	-2.3	-1.8	/	3.9	/

Screening results deposited in PubChem BioAssay by several laboratories.
